Rows were chosen to be rich in hits. Some 1.2% of all compounds tested hit in one or more screens of this group.
Avidin fluor: compound fluoresces at 488/530 nm on avidin beads; fluorescence (KMESF) at 10 µM; compound fluorescence 488/530 nm, flow cytometry; stronger effect = higher value; 220,000 tested, 0.38% active; AID 1775; in the data active = fluorescence above about 47
RGS16-Gao HTS: modulates binding between human RGS16 and Galphao. O15492+P09471. bead-based flow cytometry RGS16-Galphao binding, fluorescence; actives lie on both sides. binding response (% of control), % at 10 µM. 220,000 tested, 0.38% active. AID 1441;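 also: Galphao activated by GDP with aluminum fluoride before binding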
Target sequence (O15492 whole entry, looked up): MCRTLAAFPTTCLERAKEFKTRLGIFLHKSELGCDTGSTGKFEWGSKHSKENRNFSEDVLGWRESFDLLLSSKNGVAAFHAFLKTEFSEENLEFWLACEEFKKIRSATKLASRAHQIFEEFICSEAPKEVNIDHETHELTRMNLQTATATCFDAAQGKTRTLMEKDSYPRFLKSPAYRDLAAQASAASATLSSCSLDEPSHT
Target sequence (P09471 whole entry, looked up): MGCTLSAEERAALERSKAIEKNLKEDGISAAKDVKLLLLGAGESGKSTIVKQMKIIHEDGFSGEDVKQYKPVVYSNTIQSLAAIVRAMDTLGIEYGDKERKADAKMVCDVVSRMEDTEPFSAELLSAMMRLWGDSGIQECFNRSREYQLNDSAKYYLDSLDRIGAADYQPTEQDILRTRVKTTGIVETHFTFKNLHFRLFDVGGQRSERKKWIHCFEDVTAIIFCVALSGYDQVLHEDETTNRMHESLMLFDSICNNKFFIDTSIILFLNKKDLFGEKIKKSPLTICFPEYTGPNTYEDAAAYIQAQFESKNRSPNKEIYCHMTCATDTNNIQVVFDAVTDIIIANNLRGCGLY
RGS8-Gao: regulators of human RGS8-Galphao interaction. 220,000 tested, 0.34% active. P09471. multiplexed bead flow cytometry, RGS8-Galphao binding; actives lie on both sides. response (percent of control binding), % at 10 µM; in the data active = response below about 60% or above about 140%; inactive = in between;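 also: Galphao activated as the GDP aluminium fluoride complex binding bead-coupled RGS8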
Target sequence (P09471 whole entry, looked up): as above
RGS4-Gao reg: human RGS4-Galphao interaction regulation; binding response (% of control), % at 10 µM; P09471; AID 1415; 220,000 tested, 0.33% active; Multiplexed bead flow cytometry, RGS4-Galphao binding; actives lie on both sides; in the data active = binding response below about 49% or above about 150%; inactive = in between;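 also: fluorescent Galphao activated with aluminum fluoride binding bead-coupled RGS4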
RGS7-Gao reg: regulators of human RGS7-Galphao interaction; 220,000 tested, 0.35% active; Multiplexed bead flow cytometry, RGS7-Galphao binding; actives lie on both sides; binding response (% of control), % at 10 µM; P09471; in the data active = binding response below about 49% or above about 150%; inconclusive = no clear call, values can overlap the other calls; inactive = in between;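 also: fluorescent Galphao held in activated GDP-AlF4 state binding bead-coupled RGS7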
GSH bead fluor: GSH bead compound fluorescence profile; GSH beads flow cytometry, compound fluorescence 488/530 nm; stronger effect = higher value; fluorescence (KMESF) at 10 µM; 190,000 tested, 0.25% active; AID 1776; in the data active = fluorescence above about 89;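 also: glutathione beads carrying GST-tagged Bcl family fusion proteins plus one bare bead set; values are compound well signal with DMSO vehicle wells as background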
RGS4-Gao HTS: RGS4-Galphao interaction regulator (human) | RGS4–Galpha-o binding response, % at 10 µM | multiplexed bead flow cytometry, RGS–Galpha-o binding | 1,600 tested, 99% active | shares compounds with RGS16-Gao HTS;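 also: fluorescently labeled Galpha-o bound to GDP with aluminium fluoride binding biotinylated RGS beads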
Biotin-avidin: counter-screen: compounds disrupting biotin binding to avidin beads | shares compounds with RGS16-Gao HTS | streptavidin beads, fluorescein-biotin binding, flow cytometry | inhibition, % at 10 µM | 1,700 tested, under 10 active;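 active = inhibition above 50%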;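 also: median green fluorescence of gated singlet beads compared with DMSO control wells; 0% = DMSO wells and 100% = complete loss of bead fluorescence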
RGS8-Gao single: RGS8-Galphao interaction regulation, single point confirmation; shares compounds with RGS16-Gao HTS; bead-based flow cytometry RGS8-Galphao binding, fluorescence; actives lie on both sides; binding response (% of control), % at 10 µM; 1,700 tested, 3% active; in the data active = binding response below about 72% or above about 130%; inactive = in between;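 also: Galphao activated as GDP AlF4 complex before binding bead RGS8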
RGS7-Gao single: confirmation of regulators of human RGS7-Galphao interaction; shares compounds with RGS16-Gao HTS; bead-based flow cytometry RGS7-Galphao binding; actives lie on both sides; response (percent of control binding), % at 10 µM; 1,700 tested, 7.8% active; AID 1837; in the data active = response below about 75% or above about 130%; inactive = in between;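 also: fluorescent Galphao activated with GDP and aluminum fluoride binding bead-coupled RGS7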
RGS16-Gao single: RGS16-Galphao interaction regulation, single point confirmation | 1,700 tested, 4% active | response (% of control binding), % at 10 µM | bead-based flow cytometry, RGS16-Galphao binding; actives lie on both sides | shares compounds with RGS16-Gao HTS; in the data active = response below about 74% or above about 130%; inactive = in between;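 also: Galphao activated as the GDP aluminium fluoride complex binding bead-coupled RGS16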
RGS4-Gao single: confirmation of regulators of human RGS4-Galphao interaction; shares compounds with RGS16-Gao HTS; RGS4-Galphao binding, multiplexed bead flow cytometry; actives lie on both sides; binding response (% of control), % at 10 µM; 1,700 tested, 4% active; AID 1840; in the data active = binding response below about 74% or above about 130%; inactive = in between
RGS19-Gao conf: confirmation of regulators of human RGS19-Galphao interaction | bead-based flow cytometry RGS19-Galphao binding; actives lie on both sides | 1,700 tested, 5% active | response (percent of control binding), % at 10 µM | shares compounds with RGS16-Gao HTS; in the data active = response below about 50% or above about 160%; inactive = in between;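 also: 100% = no compound control and 0% = blank background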
The depositor's hits bear a star; ? = inconclusive; . = not tested or not shown; [ ] = another dose, or the depositor's remark. Unless noted, no rule for the calls is given here.

SMILES | Avidin fluor | RGS16-Gao HTS | RGS8-Gao | RGS4-Gao reg | RGS7-Gao reg | GSH bead fluor | Biotin-avidin | RGS8-Gao single | RGS7-Gao single | RGS16-Gao single | RGS4-Gao single | RGS19-Gao conf | others
COc1ccc(Cn2c(CCC(=O)Nc3ccc(C)cc3)nc3cccnc32)cc1 | 53* | 154 | 101 | 156*[activator] | 111 | 36 | 0 | 102 | 99 | 95 | 97 | 69
O=C(O)c1ccccc1-c1ccccc1C(=O)Nc1ccc2c(c1)[nH]c(=O)c1ccccc12 | 6 | 113 | 103 | 100 | ? | . | . | . | . | . | . | .
O=C(NCCCn1ccnc1)c1cc(S(=O)(=O)N2CCOCC2)ccc1F | 22 | 99 | 98 | 99 | 100 | 12 | . | . | . | . | . | .
CC(C)(C)c1ccc(C(=O)NC(Cc2ccccc2)C(=O)O)cc1 (stereo unspecified) | 9 | 99 | 101 | 102 | 98 | 10 | . | . | . | . | . | .
N#CCC(=O)N1CCN(C=O)CC1 | 11 | 109 | 103 | 103 | 101 | 17 | . | . | . | . | . | .
CCN(CC(=O)Nc1cccc(C(C)=O)c1)S(=O)(=O)c1ccc(C)cc1 | 7 | 114 | 115 | 115 | 126 | 12 | . | . | . | . | . | .
Cc1ccc(S(=O)(=O)N2CCOCC2)cc1C(=O)OCC(=O)NC1CCS(=O)(=O)C1 (stereo unspecified) | 2 | 107 | 103 | 100 | 101 | 6 | . | . | . | . | . | .
Cc1cc(NC(=O)c2ccco2)ccc1-n1cnnn1 | 13 | 104 | 96 | 101 | 105 | 11 | . | . | . | . | . | .
O=C(Cn1cnc2c(cnn2-c2ccccc2)c1=O)Nc1ccc(S(=O)(=O)N2CCOCC2)cc1 | 10 | 20* | 77 | 95 | 90 | 11 | 2 | 97 | 93 | 95 | 93 | 189*[activator] | RGS4-Gao HTS=95*
COc1ccccc1C(=O)N1CCNC(=O)C1CC(=O)Nc1cccc(C)c1 (stereo unspecified) | 143* | 115 | 101 | 103 | 240*[activator] | 10 | -3 | 100 | 100 | 100 | 101 | 101 | RGS4-Gao HTS=103*
CCCOc1ccc(Oc2nc(-c3ccncc3)nc3ccccc23)cc1 | 23 | 117 | 107 | 124 | ? | . | . | . | . | . | . | .
Cc1ccccc1-n1sc2cc(F)ccc2c1=O | 2 | 4.8* | 37* | 90 | 104 | 7 | . | . | . | . | . | . | RGS4-Gao HTS=90*
COc1ccc(N(CC2CO2)S(=O)(=O)c2ccccc2)cc1 (stereo unspecified) | 9 | 105 | 102 | 101 | 98 | 54 | . | . | . | . | . | .
C/C(=N/NC(=O)Cc1cccn1C)c1ccccc1 | 2 | 49 | 47* | 71 | 46* | 22 | 0 | 101 | 94 | 102 | 100 | 92 | RGS4-Gao HTS=71*
CCn1c(SCc2cccc(C(F)(F)F)c2)nnc1-c1ccco1 | 11 | 21 | 48* | 46* | 42* | 23 | 0 | 99 | 91 | 100 | 99 | 103
COCCNCc1nc2sc(C)c(-c3ccccc3)c2c(=O)[nH]1 | 3 | 104 | 103 | 104 | ? | . | . | . | . | . | . | .
Cc1ccccc1OCCn1cnc2cc([N+](=O)[O-])ccc2c1=O | 4 | 98 | 96 | 96 | 71 | 13 | . | . | . | . | . | .
O=S(=O)(c1ccc(F)cc1)N1CCN(c2ncnc3c2cnn3-c2ccccc2)CC1 | 13 | 301 | 142*[activator] | 129 | 122 | 14 | 0 | 96 | 89 | 95 | 95 | 107 | RGS4-Gao HTS=129*
NC(=O)c1ccc(F)cc1 | 2 | 12* | 15* | 24* | 18* | 17 | -1 | 105 | 111 | 107 | 110 | 100
Cc1ccc(-n2c(C)n[nH]c2=S)cc1 | 16 | 183*[activator] | 118 | 115 | 119 | 9 | 1 | 111 | 130*[activator] | 108 | 111 | 114 | RGS4-Gao HTS=115*
CC1CCc2onc(C(=O)NCc3ccco3)c2C1 (stereo unspecified) | 14 | 116 | 106 | 107 | 106 | 17 | . | . | . | . | . | .
O=C(Cn1cnc2ccccc2c1=O)N1CCc2ccccc2C1 | 21 | 99 | 97 | 93 | 93 | 11 | . | . | . | . | . | .
CC(NC(=O)Cc1cccs1)C(c1cccs1)N1CCOCC1 (stereo unspecified) | 2 | 7.5* | 45* | 39* | 45* | 37 | 1 | 111 | 119 | 110 | 114 | 105
COc1ccccc1/C=C/C=N/n1c(-c2ccc(Cl)cc2)n[nH]c1=S | 6 | 95 | 96 | 93 | ? | . | . | . | . | . | . | .
COc1ccc(C(=O)Nc2cc(C(C)=O)c(C)oc2=O)cc1 | 9 | 101 | 101 | 100 | ? | 15 | . | . | . | . | . | .
SMILES | Avidin fluor | RGS16-Gao HTS | RGS8-Gao | RGS4-Gao reg | RGS7-Gao reg | GSH bead fluor | Biotin-avidin | RGS8-Gao single | RGS7-Gao single | RGS16-Gao single | RGS4-Gao single | RGS19-Gao conf | others
CCc1ccc(NC(=S)Nc2ccc(S(=O)(=O)Nc3ncccn3)cc2)cc1 | 8 | 101 | 102 | 102 | 97 | 9 | . | . | . | . | . | .
CC(C)c1ccc(CN2CCN(C(=O)CCl)CC2)cc1 | 12 | 102 | 104 | 106 | 104 | 28 | . | . | . | . | . | .
CCOc1cc(-c2nnc(-c3ccco3)o2)cc(OCC)c1OCC | 194* | 96 | 102 | 119 | 156*[activator] | 35 | 0 | 101 | 106 | 97 | 99 | 87 | RGS4-Gao HTS=119*
C#CCSc1nnc(-c2ccccc2)c(=O)[nH]1 | 1 | 10* | 13* | 21* | 17* | 13 | -2 | 101 | 90 | 99 | 97 | 80
COC(=O)c1sccc1NC(=O)c1cc(C)on1 | . | . | 110 | 99 | 96 | 44 | -1 | 100 | 103 | 102 | 100 | 112
COc1ccc(NC(=O)CCN2CCN(S(=O)(=O)c3ccc(OC)cc3)CC2)cc1 | 10 | 107 | 100 | 101 | 97 | 11 | . | . | . | . | . | .
CC(C)(C)c1ccc(-c2nc(O)c(CC(=O)O)s2)cc1 | 5 | 100 | 101 | 101 | ? | . | . | . | . | . | . | .
C/C(=N\NC(=O)Cc1cccn1C)c1cccc2ccccc12 | 5 | 76 | 77 | 91 | 76 | 16 | . | . | . | . | . | .
N/C(=N\OC(=O)CCn1cccc(C(F)(F)F)c1=O)c1ccc(Cl)cc1 | 8 | 96 | 101 | 94 | ? | . | . | . | . | . | . | .
